Screening results deposited in PubChem by National Center for Advancing Translational Sciences (NCATS).
HT1080-NT tox: kills 2HG-producing HT-1080-NT fibrosarcoma cells; actives 1.6% (n = 360,000); Potency, µM (top dose mostly 46.1 µM), for the others: at the top dose activity, negative = less viability, hits mostly cytotoxic; HT-1080-NT fibrosarcoma viability, CellTiter-Glo ATP luminescence, 48 h;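 further: NT is the 2HG producing partner of a matched IDH1 knockdown line; potency means the concentration at half of the fitted maximal effect; 0% = DMSO-treated cells and -100% = media-only wells without cells; nearly all actives have a fitted effect of over 55% in size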
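HT-1080-NT; 750 cells/well; 5% FBS RPMI; 48 h compound, 37 degrees C; CellTiter-Glo luminescence; curve fitting and curve-class assignment.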
ELG1 repair inh: blocks ELG1-dependent DNA repair in HEK293T cells | HEK293T ELG1-luciferase reporter, luminescence, 16 h; DNA damage induced by 5-fluorouridine | Potency, µM (doses to about 46.1 µM), for inactives: at the top dose activity change, negative = inhibition, hits mostly inhibitors | actives 2.3% (n = 330,000) | AID 504467; further: potency means the concentration at half of the fitted maximal effect; nearly all actives have a fitted effect of over 55% in size
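Overnight (16 hr) co-exposure of 2,000 cells/well to 5-fluorouridine and compound at 37 °C preceded detection. Luciferase was quantified via ONE-Glo luminescence; loss of signal denotes inhibition.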
DT40 TDP1 no CPT: qHTS for Inhibitors of human tyrosyl-DNA phosphodiesterase 1 (TDP1): qHTS in cells in absence of CPT. DT40 Tdp1-/- hTDP1 cells, no CPT, ATP luminescence, 48 h. Potency, µM (highest dose often 46.2 µM), for inactives: at the top dose activity change, negative = growth inhibition, most hits filed as inhibitors. actives 15% (n = 420,000). AID 686978, 2013; further: potency means the concentration at half of the fitted maximal effect; nearly all actives have a fitted effect of over 55% in size
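Camptothecin absent (DMSO only). Human TDP1-complemented DT40 knockout cells, 400 cells/well, 37 °C for minimum 48 hr; ATP measured via CellTiter-Glo, 30 min dark incubation, luminescence.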
HT1080 IDH1KD tx: kills HT-1080 cells with IDH1 knockdown. actives 2% (n = 360,000). Potency, µM (series often up to 46.1 µM), without a hit: at the top dose activity, negative = toxicity, actives largely listed as cytotoxic. HT-1080 IDH1 knockdown viability, ATP luminescence, 48 h;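 further: potency means the concentration at half of the fitted maximal effect; 0% = DMSO wells and -100% = cell-free medium wells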
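IDH1KD HT-1080 cells, 750/well, RPMI + 5% FBS; compound pinned after 2 h settling; 48 h, 37 °C; CellTiter-Glo luminescence; % activity normalised to DMSO and no-cell wells; curves fitted, classed by r2 and efficacy.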
TDP1 cell CPT: growth inhibition of DT40 Tdp1-/-;hTDP1 cells with camptothecin (screen for TDP1 inhibitors). actives 12% (n = 420,000). Potency, µM (doses to about 46.2 µM), for the others: at the highest dose activity change, negative = growth inhibition, most hits filed as inhibitors. chicken DT40 Tdp1-/-;hTDP1 cells + 20 nM CPT, ATP luminescence, 48 h; further: potency means the concentration at half of the fitted maximal effect; nearly all actives have a fitted effect of over 55% in size
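Chicken DT40 Tdp1-/- cells stably complemented with human TDP1 were seeded at 400 cells/well in medium containing 20 nM camptothecin, exposed to pin-transferred compounds, and grown at 37 °C for at least 48 hr. Viability was read as ATP luminescence.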
IL-1B inflam inh: inhibitors of inflammasome signaling (IL-1 beta secretion) | THP-1 LPS/ATP IL-1B secretion, AlphaLISA, 16 h; hits give low values | activity change, % at 57.5 µM | actives 4.7% (n = 360,000); in the data active means activity change below about -50%; inconclusive means mostly about -30% to -49%
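Secreted IL-1B measured by AlphaLISA bead assay after 16 h compound exposure of THP-1 cells; compounds (final up to 57.5 uM) added 1 h before LPS (250 ng/mL) and ATP (1.25 mM) stimulation; lower signal means less secretion.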
An asterisk follows results filed as active; ? = inconclusive; nt = no result shown; [ ] = remark or other dose. Most compounds without a hit are left out; they make up all but 19% or so of the library. Unless noted, the call rests on the fitted dose curve; in most records, active means well fitted curve in the direction sought with a large enough effect; inconclusive means small, poorly fitted or top-dose-only effect, or another doubt; inactive means no such curve, though single readings can be large; an effect the other way counts as inactive or inconclusive. Unless noted, on the % scale 0 is the no-effect control and ±100 the full control effect.

SMILES	HT1080-NT tox	ELG1 repair inh	DT40 TDP1 no CPT	HT1080 IDH1KD tx	TDP1 cell CPT	IL-1B inflam inh
Cc1coc2cc3oc(=O)c4c(c3cc12)CCC4	nt	16%	nt	nt	nt	nt
Clc1ccc(-c2csc3ncnc(Cl)c23)cc1	-10%	4%	16µM*	-7%	?	-89*
CC1(c2ccccc2)NC(=O)N(CC(=O)Nc2nnc(C3CC3)s2)C1=O (centres undefined)	-2%	?	0%	-2%	2%	7
O=[N+]([O-])c1ccc(N2CCCCC2)cc1NCCOc1ccccc1	19%	15%	18µM*	19%	29µM*	-4
C#CCOCCOCCOCCNc1nc(N2CCOCC2)nc(N2CCN(C(=O)CCCCCCCCCCNC(=O)[C@@H]([C@H](C)O)n3cc(C)nn3)CC2)n1	-8%	?	16µM*	1%	?	0
COCc1ccc2oc(C(=O)O)cc2c1	19%	?	23µM*	15%	12µM*	18
Cc1ccc(NC(=O)C2CCCN(c3ncnc4c3nc3n4CCCCC3)C2)cc1Cl (centres undefined)	-27%	-28%	21µM*	?	?	33
COc1cccc(-c2cc(C(=O)Nc3cc(OC)c(OC)c(OC)c3)on2)c1	nt	nt	2.9µM*	nt	5.8µM*	nt
O=C(CCN1C(=O)/C(=C\c2ccccc2)SC1=S)NCCCN1CCOCC1	0%	?	?	1%	?	-27
Cc1csc(NC(=O)c2ccc(S(=O)(=O)N(C)c3ccccc3)cc2)n1	-7%	23µM*	13µM*	-14%	12µM*	?
CCn1nnnc1SCC(=O)N(C1CCCCC1)C1CCCCC1	0%	-14%	11µM*	-1%	10µM*	-2
O=C(CSC1=NCCS1)N1N=C(c2cccs2)CC1c1ccc(F)cc1 (centres undefined)	1%	nt	?	0%	?	-66*
CN(CC(=O)Nc1ccc(Cl)cc1)C(=O)CNC(=O)c1ccc(Br)o1	1%	12%	2%	-1%	11%	2
Cc1cccc(-n2c(O)c(/C=N/NC(=O)c3ccccc3Cl)c3ccccc3c2=O)n1	-23%	-26%	?	?	?	38
Cc1cccc(-c2nc(NCCCN(C)C)c3ccccc3n2)c1	?	18%	?	?	?	-86*
CC(=O)Nc1ccccc1-c1nc2ccccc2n(CC(=O)Nc2ccc(C)c(Cl)c2)c1=O	nt	nt	-3%	nt	-8%	nt
COc1ccc(Cl)cc1NC(=O)c1sc2nc(C)nc(N3CCOCC3)c2c1C	10%	2%	-1%	-1%	-19%	-9
CCc1ccc(S(=O)(=O)c2nnn3c2nc(Nc2cccc(C)c2C)c2sccc23)cc1	nt	nt	21µM*	nt	23µM*	nt
Cc1ccccc1NC(=O)Nc1nc(CN)cs1	-13%	nt	23µM*	?	16µM*	14
CC(=O)N1CCc2cc(CNC(=O)Cc3ccc(F)cc3)ccc21	nt	nt	-25%	nt	-18%	nt
CC1(C)CC2CC(C)(CN2C(=O)c2cc(-c3ccc(O)cc3)on2)C1 (centres undefined)	?	-5%	?	?	-14%	-62*
CC(C)c1ccc(S(=O)(=O)NC2CCS(=O)(=O)C2)cc1 (centres undefined)	-6%	-4%	?	1%	-11%	12
C#CCOCCOCCOCCNc1nc(N2CCN(C(=O)CCCCCCCCCCNC(=O)[C@@H](CCC(=O)O)n3cc(CCCCCN)nn3)CC2)nc(N2CCN(C(=O)CCCCCCCCCCNC(=O)[C@@H](CCC(=O)O)n3cc(CCCCCN)nn3)CC2)n1	3%	0%	-7%	-3%	21%	-13
COc1ccccc1NC(=O)N(Cc1ccco1)Cc1cc2cccc(C)c2[nH]c1=O	-13%	?	29µM*	-9%	16µM*	-12
C/C=C\C(=O)Nc1cccc(C2=NOC3(C2)C[C@@H](C(N)=O)N(C(=O)c2ccc(Cl)cc2)C3)c1 (some centres undefined)	-5%	-6%	-2%	2%	-19%	-8
SMILES	HT1080-NT tox	ELG1 repair inh	DT40 TDP1 no CPT	HT1080 IDH1KD tx	TDP1 cell CPT	IL-1B inflam inh
COC(=O)c1ccc(CN2C(=O)C(C)N(C(=O)c3c(F)cccc3F)c3ccccc32)cc1 (centres undefined)	-1%	?	8.2µM*	4%	15µM*	11
Cc1ccc(/C=C/C(=O)NC(=S)Nc2ccccc2C(=O)NC2CCCCC2)cc1	7%	5%	12µM*	19%	13µM*	-11
CCNC(=S)N1CCc2cc(OC)c(OC)cc2C1COc1ccc(F)cc1 (centres undefined)	-14%	?	-4%	-15%	-2%	-61*
CC1(C)c2ccccc2N2CC(=O)N[C@@]21/C=C/C=C/c1ccccc1	10µM*	-5%	?	?	?	-28
Cc1cc(OCCOCCNC(C)C)cc(C)c1Cl	?	-7%	18µM*	?	18µM*	-28
Cc1cccc(CN2Cc3cccc4c3[C@H](C=CC4)CC2=O)c1	nt	nt	20µM*	nt	16µM*	nt
CC1=C(C(=O)N(C)C)CC(CC(=O)NCC2CCCCC2)C(=O)N1CCCN1CCCC1=O (centres undefined)	8%	nt	13%	11%	8%	15
COc1ccc(NC(=O)CCn2cccn2)cc1OC	nt	nt	20%	nt	2%	nt
O=C(NCCc1csc2nc(-c3ccccc3F)nn12)C(=O)Nc1cc(F)ccc1F	nt	nt	-6%	nt	3%	nt
CS(=O)(=O)N1CC(C(=O)O)Oc2ccc(CC(=O)O)cc21 (centres undefined)	0%	-4%	-2%	20%	-18%	-7
COc1ccc(-c2c3c(=O)n(C)c(=O)n(C)c3cn2C2CCCCC2)cc1	7%	-28%	?	1%	?	-54*
Cc1cc(Cl)ccc1OC(C)C(=O)NNC(=O)C1CCCCC1C(=O)O (centres undefined)	-1%	11%	-31%	-2%	-28%	-16
COC(=O)[C@H]1C[C@H](OC(=O)NCc2ccco2)[C@@]2(O)CN(S(=O)(=O)c3ccc(C)cc3)CC2[C@H]1C(=O)OC (some centres undefined)	3%	nt	?	9%	?	-64*
CN(C)CCNc1ncnc2ccccc12	6%	5%	-12%	0%	-6%	39
Cc1ccc(-c2nc(S(=O)(=O)c3ccc(C)cc3)c(N(C)C)o2)cc1	12%	-2%	23µM*	15%	?	-11
